# Experimental data as given in paper PMC7862700, “An all-to-all approach to the identification of sequence-specific readers for epigenetic DNA modifications on cytosine”.
# Columns and labels:
# Assay in all cases: DAPPL (digital affinity profiling via proximity ligation, sequencing); 10 mM Tris-HCl pH 7.5, 50 mM NaCl, 1 mM DTT, 4% glycerol, room temperature, 30 min; GST-TFs on glutathione beads, 16-mer random dsDNA library, 0.1% formaldehyde crosslink after washing; high values mean tight binding
# FLI1 = target: T1, FLI1 (Homo sapiens, UniProt Q01543 1-452); settings: protein: recombinant; tags: N-terminal GST; dsDNA, one strand shown
# T1 sequence: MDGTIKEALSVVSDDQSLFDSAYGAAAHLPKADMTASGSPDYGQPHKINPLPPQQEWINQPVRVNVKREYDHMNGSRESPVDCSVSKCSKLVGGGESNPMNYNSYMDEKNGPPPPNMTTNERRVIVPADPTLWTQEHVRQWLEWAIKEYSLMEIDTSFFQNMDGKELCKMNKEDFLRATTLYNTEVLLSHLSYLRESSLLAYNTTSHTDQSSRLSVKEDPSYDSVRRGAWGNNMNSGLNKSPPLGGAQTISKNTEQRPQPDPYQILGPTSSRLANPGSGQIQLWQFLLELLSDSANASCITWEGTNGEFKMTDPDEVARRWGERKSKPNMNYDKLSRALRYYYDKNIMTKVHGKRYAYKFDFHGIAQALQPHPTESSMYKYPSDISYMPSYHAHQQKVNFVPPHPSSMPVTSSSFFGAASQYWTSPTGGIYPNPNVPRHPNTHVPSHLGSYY
# Outline: (§1)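 After expression in yeast as GST fusions, human transcription factors were bound to glutathione beads, DNA-barcoded and mixed with a tag-only sample. The pools were incubated with 200 nmole of a 16-mer random double-stranded DNA library in Tris/NaCl/DTT/glycerol buffer (30 min, room temperature), washed and crosslinked with 0.1% formaldehyde. Proximity ligation with BsaI/T4 ligase ran for 1 h at 37 °C, before PCR amplification and sequencing on an Illumina NextSeq500. Binding signal is a hexamer's read frequency for a factor divided by its frequency for the tag-only sample.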
# ELK1 = target: T2, ELK1 (Homo sapiens, UniProt P19419 1-428); settings: protein: recombinant; tags: N-terminal GST; dsDNA, one strand shown
# T2 sequence: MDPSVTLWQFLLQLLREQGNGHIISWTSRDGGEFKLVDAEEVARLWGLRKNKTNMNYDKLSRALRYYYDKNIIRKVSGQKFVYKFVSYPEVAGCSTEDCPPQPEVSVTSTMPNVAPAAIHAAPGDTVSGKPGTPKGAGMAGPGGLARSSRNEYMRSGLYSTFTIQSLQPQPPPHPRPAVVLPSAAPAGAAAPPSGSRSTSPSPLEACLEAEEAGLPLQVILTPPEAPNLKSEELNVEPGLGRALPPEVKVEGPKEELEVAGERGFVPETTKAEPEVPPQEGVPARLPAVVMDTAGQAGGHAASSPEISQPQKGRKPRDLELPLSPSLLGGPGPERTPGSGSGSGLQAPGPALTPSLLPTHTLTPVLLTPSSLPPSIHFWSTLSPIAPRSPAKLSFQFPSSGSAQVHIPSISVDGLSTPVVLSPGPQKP
# Outline: as §1
# GABPA = target: T3, GABPA (Homo sapiens, UniProt Q06546 1-454); settings: protein: recombinant; tags: N-terminal GST; dsDNA, one strand shown
# T3 sequence: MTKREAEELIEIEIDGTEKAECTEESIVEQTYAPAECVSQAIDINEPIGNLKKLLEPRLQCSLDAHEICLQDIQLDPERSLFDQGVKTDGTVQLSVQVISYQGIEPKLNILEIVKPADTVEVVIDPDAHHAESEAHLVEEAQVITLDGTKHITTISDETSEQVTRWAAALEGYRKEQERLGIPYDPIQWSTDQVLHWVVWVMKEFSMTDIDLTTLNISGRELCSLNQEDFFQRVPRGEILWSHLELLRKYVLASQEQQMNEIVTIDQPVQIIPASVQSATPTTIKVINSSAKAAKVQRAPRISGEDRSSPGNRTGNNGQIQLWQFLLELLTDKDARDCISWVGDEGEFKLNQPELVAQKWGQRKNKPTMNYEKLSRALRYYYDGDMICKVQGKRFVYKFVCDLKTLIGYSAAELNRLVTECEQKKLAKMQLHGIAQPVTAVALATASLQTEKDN
# Outline: as §1
# ERG = target: T4, ERG (Homo sapiens, UniProt P11308 1-479); settings: protein: recombinant; tags: N-terminal GST; dsDNA, one strand shown
# T4 sequence: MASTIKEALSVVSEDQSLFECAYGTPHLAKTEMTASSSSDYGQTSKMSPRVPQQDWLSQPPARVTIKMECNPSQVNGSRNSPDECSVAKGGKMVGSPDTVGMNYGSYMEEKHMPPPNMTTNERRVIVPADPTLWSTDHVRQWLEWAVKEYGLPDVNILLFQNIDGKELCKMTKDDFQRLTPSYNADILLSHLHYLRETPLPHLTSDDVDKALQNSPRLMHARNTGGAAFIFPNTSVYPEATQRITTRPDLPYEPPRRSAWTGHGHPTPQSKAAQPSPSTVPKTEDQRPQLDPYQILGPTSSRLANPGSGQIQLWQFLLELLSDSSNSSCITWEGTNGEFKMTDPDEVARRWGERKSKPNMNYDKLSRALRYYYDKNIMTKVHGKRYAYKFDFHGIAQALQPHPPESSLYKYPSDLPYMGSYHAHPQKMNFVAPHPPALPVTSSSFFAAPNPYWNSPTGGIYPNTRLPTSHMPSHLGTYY
# Outline: as §1
# ELF1 = ELF1 (Homo sapiens, UniProt P32519 1-619); settings: protein: recombinant; tags: N-terminal GST; dsDNA, one strand shown
# Chain of ELF1 (P32519 whole entry): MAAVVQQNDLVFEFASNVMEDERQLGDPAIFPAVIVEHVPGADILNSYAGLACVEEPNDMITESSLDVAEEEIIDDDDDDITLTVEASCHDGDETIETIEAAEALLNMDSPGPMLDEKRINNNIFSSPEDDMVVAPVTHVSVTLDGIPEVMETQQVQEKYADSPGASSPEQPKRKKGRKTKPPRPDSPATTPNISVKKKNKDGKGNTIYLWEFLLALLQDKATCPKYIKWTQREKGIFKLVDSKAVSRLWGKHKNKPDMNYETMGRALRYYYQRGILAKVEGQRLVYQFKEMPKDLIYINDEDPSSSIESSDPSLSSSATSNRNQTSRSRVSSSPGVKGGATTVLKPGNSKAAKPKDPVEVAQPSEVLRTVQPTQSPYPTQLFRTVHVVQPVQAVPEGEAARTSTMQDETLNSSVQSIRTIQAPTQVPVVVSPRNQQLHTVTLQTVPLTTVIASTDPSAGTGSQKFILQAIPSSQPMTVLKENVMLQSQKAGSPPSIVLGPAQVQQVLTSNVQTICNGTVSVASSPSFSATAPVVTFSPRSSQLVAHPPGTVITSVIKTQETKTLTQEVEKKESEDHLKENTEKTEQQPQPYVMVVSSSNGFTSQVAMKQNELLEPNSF
# Outline: as §1
# EHF = target: T5, EHF (Homo sapiens, UniProt Q9NZC4 1-300); settings: protein: recombinant; tags: N-terminal GST; dsDNA, one strand shown
# T5 sequence: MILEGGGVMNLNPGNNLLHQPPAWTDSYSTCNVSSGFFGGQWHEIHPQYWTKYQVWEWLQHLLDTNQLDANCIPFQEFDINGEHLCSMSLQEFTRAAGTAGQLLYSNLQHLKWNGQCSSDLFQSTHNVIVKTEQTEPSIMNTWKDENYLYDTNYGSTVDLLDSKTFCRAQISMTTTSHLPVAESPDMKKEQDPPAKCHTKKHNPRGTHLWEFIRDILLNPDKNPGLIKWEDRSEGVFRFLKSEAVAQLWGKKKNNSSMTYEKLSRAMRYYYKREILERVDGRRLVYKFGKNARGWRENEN
# Outline: as §1
# SPI1 = SPI1 (Homo sapiens, UniProt P17947 1-270); settings: protein: recombinant; tags: N-terminal GST; dsDNA, one strand shown
# Outline: as §1
# SPIB = SPIB (Homo sapiens, UniProt Q01892 1-262); settings: protein: recombinant; tags: N-terminal GST; dsDNA, one strand shown
# Chain of SPIB (Q01892 whole entry): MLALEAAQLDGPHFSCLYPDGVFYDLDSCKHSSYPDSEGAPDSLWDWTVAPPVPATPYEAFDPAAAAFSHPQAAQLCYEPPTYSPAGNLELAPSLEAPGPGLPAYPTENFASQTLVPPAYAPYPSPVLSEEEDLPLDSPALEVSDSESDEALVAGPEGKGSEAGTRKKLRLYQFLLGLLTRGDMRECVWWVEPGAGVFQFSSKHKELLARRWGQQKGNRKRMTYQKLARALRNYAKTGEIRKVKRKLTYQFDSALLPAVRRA
# Outline: as §1
# ELK3 = target: T6, ELK3 (Homo sapiens, UniProt P41970 1-407); settings: protein: recombinant; tags: N-terminal GST; dsDNA, one strand shown
# T6 sequence: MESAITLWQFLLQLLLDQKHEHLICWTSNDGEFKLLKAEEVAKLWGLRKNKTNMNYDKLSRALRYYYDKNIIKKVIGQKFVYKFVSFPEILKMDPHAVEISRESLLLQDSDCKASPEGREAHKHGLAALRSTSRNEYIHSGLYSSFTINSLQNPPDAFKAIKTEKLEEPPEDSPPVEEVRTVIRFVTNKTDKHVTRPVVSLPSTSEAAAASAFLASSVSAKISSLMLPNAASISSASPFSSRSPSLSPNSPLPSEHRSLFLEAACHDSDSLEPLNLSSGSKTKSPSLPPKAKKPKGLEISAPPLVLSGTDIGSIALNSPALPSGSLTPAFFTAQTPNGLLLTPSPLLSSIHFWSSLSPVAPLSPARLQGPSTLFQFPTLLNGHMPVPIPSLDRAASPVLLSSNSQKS
# Outline: as §1
# FEV = target: T7, FEV (Homo sapiens, UniProt Q99581 1-238); settings: protein: recombinant; tags: N-terminal GST; dsDNA, one strand shown
# T7 sequence: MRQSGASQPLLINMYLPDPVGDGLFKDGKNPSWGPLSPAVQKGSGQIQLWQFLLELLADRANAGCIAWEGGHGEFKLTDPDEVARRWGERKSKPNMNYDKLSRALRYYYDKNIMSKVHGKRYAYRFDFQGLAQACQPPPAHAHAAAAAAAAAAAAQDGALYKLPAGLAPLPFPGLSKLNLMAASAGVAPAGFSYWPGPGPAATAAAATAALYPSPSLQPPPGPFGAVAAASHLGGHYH
# Outline: as §1
# ETV5 = ETV5 (Homo sapiens, UniProt P41161 1-510); settings: protein: recombinant; tags: N-terminal GST; dsDNA, one strand shown
# Chain of ETV5 (P41161 whole entry): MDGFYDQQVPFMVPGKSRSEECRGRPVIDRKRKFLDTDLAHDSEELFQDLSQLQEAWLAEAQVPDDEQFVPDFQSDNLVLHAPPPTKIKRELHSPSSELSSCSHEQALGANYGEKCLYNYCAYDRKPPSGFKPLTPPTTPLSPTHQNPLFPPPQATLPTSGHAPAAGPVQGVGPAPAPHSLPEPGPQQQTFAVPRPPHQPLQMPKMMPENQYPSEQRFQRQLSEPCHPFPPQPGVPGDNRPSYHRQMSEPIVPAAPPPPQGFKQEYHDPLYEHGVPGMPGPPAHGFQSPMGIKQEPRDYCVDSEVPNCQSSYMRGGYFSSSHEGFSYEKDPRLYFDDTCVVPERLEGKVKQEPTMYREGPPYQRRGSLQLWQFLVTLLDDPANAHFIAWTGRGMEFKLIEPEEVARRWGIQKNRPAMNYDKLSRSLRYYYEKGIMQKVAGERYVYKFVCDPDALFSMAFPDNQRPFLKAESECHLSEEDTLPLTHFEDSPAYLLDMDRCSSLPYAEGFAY
# Outline: as §1
# HSF1 = HSF1 (Homo sapiens, UniProt Q00613 1-529); settings: protein: recombinant; tags: N-terminal GST; chain copies: 3; dsDNA, one strand shown
# Chain of HSF1 (Q00613 whole entry): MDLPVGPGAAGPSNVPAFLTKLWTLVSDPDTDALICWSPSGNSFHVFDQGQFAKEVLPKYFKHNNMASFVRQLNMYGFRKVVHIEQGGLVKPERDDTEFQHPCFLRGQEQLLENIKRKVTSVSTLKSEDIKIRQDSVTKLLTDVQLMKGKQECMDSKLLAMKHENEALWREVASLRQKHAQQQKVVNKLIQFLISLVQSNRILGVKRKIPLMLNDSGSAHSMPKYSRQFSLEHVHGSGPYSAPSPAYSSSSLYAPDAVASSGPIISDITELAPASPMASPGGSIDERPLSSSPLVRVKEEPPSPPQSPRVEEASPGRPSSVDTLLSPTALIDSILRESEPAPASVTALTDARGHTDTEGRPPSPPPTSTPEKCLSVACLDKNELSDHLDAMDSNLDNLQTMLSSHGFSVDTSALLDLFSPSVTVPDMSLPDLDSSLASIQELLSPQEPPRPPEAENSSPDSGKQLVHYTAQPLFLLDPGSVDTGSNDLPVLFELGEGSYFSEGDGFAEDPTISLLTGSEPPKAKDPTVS
# Outline: as §1
# SPIC = target: T8, SPIC (Homo sapiens, UniProt Q8N5J4 1-248); settings: protein: recombinant; tags: N-terminal GST; dsDNA, one strand shown
# T8 sequence: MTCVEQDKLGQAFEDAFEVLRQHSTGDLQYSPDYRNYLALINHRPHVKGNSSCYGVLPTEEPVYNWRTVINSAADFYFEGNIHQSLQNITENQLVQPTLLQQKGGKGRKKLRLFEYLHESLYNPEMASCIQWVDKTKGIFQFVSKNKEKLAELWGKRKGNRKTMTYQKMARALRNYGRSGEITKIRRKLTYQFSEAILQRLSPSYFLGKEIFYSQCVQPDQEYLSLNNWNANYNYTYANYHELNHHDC
# Outline: as §1
# ELF4 = ELF4 (Homo sapiens, UniProt Q99607 1-663); settings: protein: recombinant; tags: N-terminal GST; dsDNA, one strand shown
# Chain of ELF4 (Q99607 whole entry): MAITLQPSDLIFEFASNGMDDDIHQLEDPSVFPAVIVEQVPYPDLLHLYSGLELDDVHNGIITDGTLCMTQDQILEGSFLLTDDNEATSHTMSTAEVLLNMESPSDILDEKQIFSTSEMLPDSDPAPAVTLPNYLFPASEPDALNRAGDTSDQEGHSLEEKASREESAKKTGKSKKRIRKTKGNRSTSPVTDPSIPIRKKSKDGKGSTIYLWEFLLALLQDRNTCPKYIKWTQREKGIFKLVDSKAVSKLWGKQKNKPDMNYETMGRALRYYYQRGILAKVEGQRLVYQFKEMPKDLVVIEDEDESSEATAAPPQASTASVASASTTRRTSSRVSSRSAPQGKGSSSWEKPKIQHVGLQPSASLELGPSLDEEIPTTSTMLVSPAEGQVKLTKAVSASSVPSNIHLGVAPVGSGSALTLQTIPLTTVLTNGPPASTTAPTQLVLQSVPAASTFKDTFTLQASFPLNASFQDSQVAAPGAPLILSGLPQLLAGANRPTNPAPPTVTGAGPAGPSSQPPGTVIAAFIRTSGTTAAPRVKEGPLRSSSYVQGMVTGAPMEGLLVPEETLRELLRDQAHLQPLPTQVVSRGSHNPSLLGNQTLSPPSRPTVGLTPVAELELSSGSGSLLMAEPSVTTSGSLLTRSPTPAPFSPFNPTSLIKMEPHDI
# Outline: as §1
# ELK4 = target: T9, ELK4 (Homo sapiens, UniProt P28324-2 1-405); settings: protein: recombinant; tags: N-terminal GST; dsDNA, one strand shown
# T9 sequence: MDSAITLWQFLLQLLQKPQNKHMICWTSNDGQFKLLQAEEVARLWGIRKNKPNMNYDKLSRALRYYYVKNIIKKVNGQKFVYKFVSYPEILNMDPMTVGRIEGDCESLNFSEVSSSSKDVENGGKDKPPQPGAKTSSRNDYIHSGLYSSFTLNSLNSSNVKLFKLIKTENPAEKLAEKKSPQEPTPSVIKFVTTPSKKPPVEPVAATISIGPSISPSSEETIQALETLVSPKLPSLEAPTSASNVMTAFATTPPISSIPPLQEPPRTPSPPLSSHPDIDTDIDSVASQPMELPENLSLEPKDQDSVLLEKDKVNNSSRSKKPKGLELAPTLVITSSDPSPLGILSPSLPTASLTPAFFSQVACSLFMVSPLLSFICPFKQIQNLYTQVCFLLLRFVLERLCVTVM
# Outline: as §1
# ETV2 = target: T10, ETV2 (Homo sapiens, UniProt O00321 1-342); settings: protein: recombinant; tags: N-terminal GST; dsDNA, one strand shown
# T10 sequence: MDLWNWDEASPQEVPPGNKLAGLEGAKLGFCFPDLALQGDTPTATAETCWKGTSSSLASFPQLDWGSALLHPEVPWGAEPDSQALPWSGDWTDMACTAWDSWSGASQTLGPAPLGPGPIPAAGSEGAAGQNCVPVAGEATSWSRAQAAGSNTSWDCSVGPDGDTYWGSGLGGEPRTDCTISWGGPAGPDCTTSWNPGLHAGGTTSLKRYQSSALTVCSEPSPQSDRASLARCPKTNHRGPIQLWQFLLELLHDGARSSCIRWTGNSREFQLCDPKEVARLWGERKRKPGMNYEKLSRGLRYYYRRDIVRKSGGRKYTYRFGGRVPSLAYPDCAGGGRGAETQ
# Outline: as §1
# ELF3 = target: T11, ELF3 (Homo sapiens, UniProt P78545 1-371); settings: protein: recombinant; tags: N-terminal GST; dsDNA, one strand shown
# T11 sequence: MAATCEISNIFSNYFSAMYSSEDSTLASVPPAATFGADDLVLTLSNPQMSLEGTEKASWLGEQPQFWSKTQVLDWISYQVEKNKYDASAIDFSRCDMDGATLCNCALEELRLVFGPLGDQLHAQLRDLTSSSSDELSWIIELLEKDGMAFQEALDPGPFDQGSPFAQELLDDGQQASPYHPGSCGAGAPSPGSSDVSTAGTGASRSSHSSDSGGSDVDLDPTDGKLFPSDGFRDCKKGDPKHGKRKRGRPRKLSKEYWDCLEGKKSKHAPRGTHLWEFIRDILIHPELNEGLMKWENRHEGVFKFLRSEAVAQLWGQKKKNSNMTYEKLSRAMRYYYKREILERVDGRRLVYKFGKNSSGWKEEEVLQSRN
# Outline: as §1
# CRX = CRX (Homo sapiens, UniProt O43186 1-299); settings: protein: recombinant; tags: N-terminal GST; dsDNA, one strand shown
# Chain of CRX (O43186 whole entry): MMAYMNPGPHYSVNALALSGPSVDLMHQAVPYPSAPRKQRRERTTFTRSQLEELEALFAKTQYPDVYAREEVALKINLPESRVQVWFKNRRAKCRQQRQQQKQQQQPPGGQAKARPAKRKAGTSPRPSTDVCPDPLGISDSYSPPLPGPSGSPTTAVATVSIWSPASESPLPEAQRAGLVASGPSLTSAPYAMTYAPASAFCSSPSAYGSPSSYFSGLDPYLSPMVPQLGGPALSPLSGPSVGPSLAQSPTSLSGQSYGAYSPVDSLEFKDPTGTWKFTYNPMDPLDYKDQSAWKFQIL
# Outline: as §1
# ETV1 = ETV1 (Homo sapiens, UniProt P50549 1-477); settings: protein: recombinant; tags: N-terminal GST; dsDNA, one strand shown
# Chain of ETV1 (P50549 whole entry): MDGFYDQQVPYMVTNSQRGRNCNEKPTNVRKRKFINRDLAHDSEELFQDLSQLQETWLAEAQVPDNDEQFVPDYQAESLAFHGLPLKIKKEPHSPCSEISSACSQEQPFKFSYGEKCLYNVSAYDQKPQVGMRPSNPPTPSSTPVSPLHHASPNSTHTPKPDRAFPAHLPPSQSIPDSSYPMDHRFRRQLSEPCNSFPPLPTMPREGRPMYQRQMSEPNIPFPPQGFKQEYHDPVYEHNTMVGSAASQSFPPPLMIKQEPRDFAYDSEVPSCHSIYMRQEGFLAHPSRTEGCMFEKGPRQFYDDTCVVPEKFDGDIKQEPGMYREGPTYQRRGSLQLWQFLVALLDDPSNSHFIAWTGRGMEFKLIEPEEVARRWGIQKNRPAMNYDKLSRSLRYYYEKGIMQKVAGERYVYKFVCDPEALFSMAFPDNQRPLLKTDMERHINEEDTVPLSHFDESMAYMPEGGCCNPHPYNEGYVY
# Outline: as §1
sequence,measurement,setting,value
CTGAGC,binding signal,FLI1,"1.08 fold enrichment (6-mer frequency, TF over GST control)"
same,binding signal,ELK1,"1.15 fold enrichment (6-mer frequency, TF over GST control)"
same,binding signal,GABPA,"1.18 fold enrichment (6-mer frequency, TF over GST control)"
same,binding signal,ERG,"1.09 fold enrichment (6-mer frequency, TF over GST control)"
same,binding signal,ELF1,"1.19 fold enrichment (6-mer frequency, TF over GST control)"
same,binding signal,EHF,"1.18 fold enrichment (6-mer frequency, TF over GST control)"
same,binding signal,SPI1,"1.11 fold enrichment (6-mer frequency, TF over GST control)"
same,binding signal,SPIB,"1.06 fold enrichment (6-mer frequency, TF over GST control)"
same,binding signal,ELK3,"1.18 fold enrichment (6-mer frequency, TF over GST control)"
same,binding signal,FEV,"1.21 fold enrichment (6-mer frequency, TF over GST control)"
same,binding signal,ETV5,"1.12 fold enrichment (6-mer frequency, TF over GST control)"
same,binding signal,HSF1,"1.09 fold enrichment (6-mer frequency, TF over GST control)"
same,binding signal,SPIC,"1.08 fold enrichment (6-mer frequency, TF over GST control)"
same,binding signal,ELF4,"1.19 fold enrichment (6-mer frequency, TF over GST control)"
same,binding signal,ELK4,"1.14 fold enrichment (6-mer frequency, TF over GST control)"
same,binding signal,ETV2,"1.37 fold enrichment (6-mer frequency, TF over GST control)"
same,binding signal,ELF3,"1.16 fold enrichment (6-mer frequency, TF over GST control)"
same,binding signal,CRX,"1.3 fold enrichment (6-mer frequency, TF over GST control)"
same,binding signal,ETV1,"1.15 fold enrichment (6-mer frequency, TF over GST control)"
